# PubChem BioAssay (NCATS)
# Where “and” joins values, the source holds several entries; their conditions need not be identical. Equal values may be shown once. Results filed as inconclusive are left out. Entries that show only a call come without a potency. Calls of active or inactive are those of the source. Unless noted, calls follow the shape of the full dose curve.
# Assays:
# [1] = qHTS assay for small molecule agonists of retinoid X receptor alpha signaling (AID 588544); details: HEK293T RXRa-UAS-bla, beta-lactamase reporter, 18 h; 530 nm emission
# [2] = target: Retinoic acid receptor RXR-alpha (Homo sapiens) (UniProt P19793); test: as above; details: HEK293T RXRa-UAS-bla, beta-lactamase reporter, 18 h; series mostly up to 76.7 µM
# Retinoic acid receptor RXR-alpha (Homo sapiens), sequence (P19793 whole entry, looked up): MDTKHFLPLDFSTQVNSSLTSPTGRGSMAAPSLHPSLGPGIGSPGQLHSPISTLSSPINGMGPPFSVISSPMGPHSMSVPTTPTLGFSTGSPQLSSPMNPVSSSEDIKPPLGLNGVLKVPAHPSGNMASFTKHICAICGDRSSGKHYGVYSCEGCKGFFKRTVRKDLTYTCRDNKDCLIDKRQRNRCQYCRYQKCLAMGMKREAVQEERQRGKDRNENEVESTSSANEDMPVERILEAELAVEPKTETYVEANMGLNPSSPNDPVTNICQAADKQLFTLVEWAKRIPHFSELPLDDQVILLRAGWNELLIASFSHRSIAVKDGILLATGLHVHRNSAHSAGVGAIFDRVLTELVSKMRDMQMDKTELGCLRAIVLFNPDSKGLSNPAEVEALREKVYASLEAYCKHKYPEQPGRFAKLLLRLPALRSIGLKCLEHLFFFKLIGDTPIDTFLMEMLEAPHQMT
# [3] = target: Thyroid hormone receptor beta (Homo sapiens) (UniProt P10828); test: qHTS assay for small molecule agonists of thyroid hormone receptor beta signaling (AID 588545); details: TR-UAS-bla GripTite HEK 293, beta-lactamase ratio, agonist mode, 18 h, percent of T3 response, DMSO as zero; series mostly up to 76.7 µM
# Thyroid hormone receptor beta (Homo sapiens), sequence (P10828 whole entry, looked up): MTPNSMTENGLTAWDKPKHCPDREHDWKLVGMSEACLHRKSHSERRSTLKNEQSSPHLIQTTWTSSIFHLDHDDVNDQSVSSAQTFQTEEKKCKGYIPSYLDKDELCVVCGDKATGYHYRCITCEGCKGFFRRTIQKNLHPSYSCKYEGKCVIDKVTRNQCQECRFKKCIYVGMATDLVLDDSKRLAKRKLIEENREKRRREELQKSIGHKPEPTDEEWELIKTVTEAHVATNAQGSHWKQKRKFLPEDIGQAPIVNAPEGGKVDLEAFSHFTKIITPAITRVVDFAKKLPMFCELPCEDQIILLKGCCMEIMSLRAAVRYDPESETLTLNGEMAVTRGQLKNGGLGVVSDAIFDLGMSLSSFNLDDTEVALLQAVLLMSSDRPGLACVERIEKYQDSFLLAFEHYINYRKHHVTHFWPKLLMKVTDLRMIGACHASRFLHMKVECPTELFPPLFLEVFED
# Procedure, shortened: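 Cells (2500/well) were seeded, incubated 4 hrs at 37 C, dosed with a compound series, incubated 18 hrs, loaded with CCF4 dye for 2 hrs at RT, then read for fluorescence. Data were scaled between DMSO (0%) and 10 nM T3 (100%).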
# [4] = qHTS assay for small molecule antagonists of retinoid X receptor alpha signaling (AID 588546; active = well fitted inhibition curve with a large enough effect in the signal ratio, with a control signal flat, not every such curve was filed as active; the % refers to the signal ratio;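 also: cells stimulated with 9-cis-retinoic acid as agonist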); details: HEK293T RXRa-UAS-bla, beta-lactamase ratio, antagonist mode; measured here: W530 green channel, cytotoxicity proxy
# Procedure, shortened: (§1)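 Beta-lactamase reporter inhibition, read as CCF4 fluorescence ratio (ex 405, em 460/530 nm) after 2 h at RT. HEK293T UAS-bla cells, 2500/well, were stimulated with 9-cis-RA at 500 or 100 nM final alongside test compound for 18 h at 37 C.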
# [5] = target: Retinoic acid receptor RXR-alpha (Homo sapiens) (UniProt P19793); test: as above; details: HEK293T RXRa-UAS-bla, beta-lactamase ratio, antagonist mode
# Procedure, shortened: as §1
# [6] = target: Thyroid hormone receptor beta (Homo sapiens) (UniProt P10828); test: qHTS assay for small molecule antagonists of thyroid hormone receptor beta signaling (AID 588547; active = well fitted inhibition curve with a large enough effect in the signal ratio, with a control signal flat, not every such curve was filed as active; the % refers to the signal ratio;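 also: cells stimulated with 0.4 nM T3 agonist during compound exposure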); details: TR-UAS-bla HEK293, beta-lactamase ratio, antagonist mode, 18 h
# Procedure, shortened: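 Inhibition of T3-driven (0.4nM final) beta-lactamase reporter activity was measured over 0.59 nM to 92 uM compound after 18 h at 37 C. The cells were GripTite HEK293 TR-UAS-bla in charcoal/dextran-stripped serum, with CCF4 ratio read-out and IC50 from Hill fits.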
# [7] = target: Voltage-gated inwardly rectifying potassium channel KCNH2 (Homo sapiens) (UniProt Q12809); test: qHTS Assay for Small Molecule Inhibitors of the Human hERG Channel Activity (AID 588834; active = well fitted curve in the direction sought with a large enough effect; an effect the other way counts as inactive or inconclusive;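 also: top concentration of the series differs between compounds; lower thallium flux fluorescence means stronger hERG block; nearly all actives have a fitted effect of over 50% in size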); details: U2OS BacMam hERG, FluxOR thallium flux fluorescence; series mostly up to 92.2 µM
# Voltage-gated inwardly rectifying potassium channel KCNH2 (Homo sapiens), sequence (Q12809 whole entry, looked up): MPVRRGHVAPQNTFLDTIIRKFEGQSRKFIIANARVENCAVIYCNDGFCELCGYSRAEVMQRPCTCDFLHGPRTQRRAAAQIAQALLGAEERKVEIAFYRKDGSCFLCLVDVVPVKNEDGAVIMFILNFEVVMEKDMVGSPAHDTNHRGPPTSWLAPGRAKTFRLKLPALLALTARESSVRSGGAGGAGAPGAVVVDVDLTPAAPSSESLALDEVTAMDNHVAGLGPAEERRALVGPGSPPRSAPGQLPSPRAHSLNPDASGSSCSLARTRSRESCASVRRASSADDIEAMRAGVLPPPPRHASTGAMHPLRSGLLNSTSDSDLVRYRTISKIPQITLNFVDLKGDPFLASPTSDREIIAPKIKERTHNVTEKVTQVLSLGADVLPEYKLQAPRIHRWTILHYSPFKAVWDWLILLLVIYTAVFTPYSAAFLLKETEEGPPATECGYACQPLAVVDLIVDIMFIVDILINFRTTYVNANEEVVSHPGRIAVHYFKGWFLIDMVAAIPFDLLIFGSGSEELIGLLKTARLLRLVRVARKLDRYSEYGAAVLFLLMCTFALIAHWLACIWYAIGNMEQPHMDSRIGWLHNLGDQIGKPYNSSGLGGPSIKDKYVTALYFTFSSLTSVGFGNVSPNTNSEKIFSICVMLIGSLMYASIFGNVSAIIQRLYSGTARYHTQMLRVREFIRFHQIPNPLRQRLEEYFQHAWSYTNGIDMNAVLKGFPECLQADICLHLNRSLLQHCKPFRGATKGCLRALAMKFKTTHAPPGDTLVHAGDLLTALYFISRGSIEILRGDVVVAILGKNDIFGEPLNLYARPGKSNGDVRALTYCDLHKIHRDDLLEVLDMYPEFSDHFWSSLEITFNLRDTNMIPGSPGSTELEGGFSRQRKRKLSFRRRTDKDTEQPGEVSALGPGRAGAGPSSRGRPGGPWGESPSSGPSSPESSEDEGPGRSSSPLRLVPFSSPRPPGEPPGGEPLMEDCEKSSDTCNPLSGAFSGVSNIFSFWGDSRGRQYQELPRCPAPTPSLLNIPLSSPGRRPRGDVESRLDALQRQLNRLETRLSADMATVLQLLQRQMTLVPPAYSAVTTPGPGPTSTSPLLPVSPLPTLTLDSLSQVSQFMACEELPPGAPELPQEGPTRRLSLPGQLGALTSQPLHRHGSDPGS
# Procedure, shortened: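 Homogeneous FluxOR thallium flux assay using hERG-expressing U2OS cells (BacMam). Compound treatment about 10 minutes preceded stimulation; reduced fluorescence taken as channel block.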
# [8] = qHTS assay for small molecule agonists of the antioxidant response element (ARE) signaling pathway (AID 651741; active = well fitted activation curve with a large enough effect in the signal ratio; the % refers to the signal ratio); details: HepG2 ARE-bla reporter, beta-lactamase FRET ratio, 16 h; series mostly up to 96 µM
# Procedure, shortened: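 Beta-lactamase reporter under ARE control in HepG2 cells, 2,000 per well, was induced by 16 h compound treatment at 37 C. Read-out was fluorescence from LiveBLAzer B/G FRET substrate after 2 h at room temperature.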
# [9] = qHTS assay for small molecule activators of the p53 signaling pathway (AID 651743; active = well fitted activation curve with a large enough effect in the signal ratio, not every such curve was filed as active; the % refers to the signal ratio); details: HCT-116 p53RE-bla, beta-lactamase FRET ratio, 16 h; stronger effect = higher value
# Procedure, shortened: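 After 16 hours compound treatment at 37 C, HCT-116 cells stably expressing p53RE-driven beta-lactamase were loaded with LiveBLAzer B/G FRET substrate for 2 hours at room temperature. Fluorescence intensity served as the p53 activation read-out.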
# [10] = qHTS assay for small molecule activators of the nuclear factor-kappa B (NF-kB) signaling pathway (AID 651749; active = well fitted activation curve with a large enough effect in the signal ratio; the % refers to the signal ratio); details: NF-kB-bla ME-180 cells, beta-lactamase FRET ratio, 16 h; stronger effect = higher value
# Procedure, shortened: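 Activation measured after 16 hr compound treatment at 37C, 5% CO2, of 2,000 ME-180 cells/well stably expressing an NF-kB response element–driven beta-lactamase reporter, via FRET-disruption fluorescence.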
# [11] = qHTS assay for small molecule disruptors of the mitochondrial membrane potential - 1 hr assay (AID 651754); details: series mostly up to 92.2 µM; also: nearly all actives have a fitted effect of over 35% in size
# Procedure, shortened: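 Loss of mitochondrial potential shifts the cationic dye from red mitochondrial aggregates to green cytoplasmic monomers. Cells (HepG2) are treated with compound for 1 hr before a 30 min dye incubation at 37C.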
# [12] = qHTS assay for small molecule disruptors of the mitochondrial membrane potential - 5 hr assay (AID 651755); details: JC-1-type ratio dye; series mostly up to 92.2 µM; also: nearly all actives have a fitted effect of over 40% in size
# Procedure, shortened: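 Membrane-potential dye readout: red aggregate (540 ex/590 em) versus green monomer (490 ex/535 em) fluorescence after 30 min dye loading, following 5 hr compound exposure at 37C of overnight-plated HepG2 cells.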
# [13] = target: Tumor necrosis factor (Homo sapiens) (UniProt P01375); test: qHTS assay to identify small molecules that stimulate Tumor Necrosis Factor-alpha (TNF-alpha) secretion (AID 651757; active = well fitted curve in the direction sought with a large enough effect in the signal ratio; the % refers to the signal ratio); details: Human cells, HTRF 665/615 ratio; series mostly up to 92.2 µM
# Tumor necrosis factor (Homo sapiens), sequence (P01375 whole entry, looked up): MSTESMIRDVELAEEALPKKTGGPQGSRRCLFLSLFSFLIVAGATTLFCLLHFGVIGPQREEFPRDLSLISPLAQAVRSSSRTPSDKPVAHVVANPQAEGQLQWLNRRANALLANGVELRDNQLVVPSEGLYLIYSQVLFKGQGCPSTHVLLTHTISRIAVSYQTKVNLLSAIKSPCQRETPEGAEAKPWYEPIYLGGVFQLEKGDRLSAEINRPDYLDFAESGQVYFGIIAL
# Procedure, shortened: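 Human monocytic THP-1 cells are plated, treated with compound and held at 37 C for 17 hrs. Labeled anti-TNF-alpha antibody mixture is then added; after 3 hr at room temperature, TR-FRET signal reports secreted TNF-alpha.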
# [14] = qHTS assay for environmental chemicals that activate the Aryl hydrocarbon Receptor (AhR) signaling pathway (AID 651777; active = well fitted curve in the direction sought with a large enough effect; an effect the other way counts as inactive or inconclusive; also: nearly all actives have a fitted effect of over 15% in size); details: 1A2-DRE human hepatoma cells, luciferase, 24 h; activation: stronger effect = higher value
# Procedure, shortened: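 Quantitative HTS in stably transfected human liver-derived cells whose luciferase gene sits downstream of the CYP1A2 promoter and dioxin response element. After 24 hr exposure at 37 C, One-Glo luminescence was measured.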
# [15] = target: Peroxisome proliferator-activated receptor alpha (Homo sapiens) (UniProt Q07869); test: qHTS assay for small molecule agonists of the peroxisome proliferator-activated receptor alpha (PPARalpha) signaling pathway (AID 651778; active = well fitted curve in the direction sought with a large enough effect; an effect the other way counts as inactive or inconclusive); details: PathHunter PPARalpha complementation, chemiluminescence, 6 h; stronger effect = higher value
# Peroxisome proliferator-activated receptor alpha (Homo sapiens), sequence (Q07869 whole entry, looked up): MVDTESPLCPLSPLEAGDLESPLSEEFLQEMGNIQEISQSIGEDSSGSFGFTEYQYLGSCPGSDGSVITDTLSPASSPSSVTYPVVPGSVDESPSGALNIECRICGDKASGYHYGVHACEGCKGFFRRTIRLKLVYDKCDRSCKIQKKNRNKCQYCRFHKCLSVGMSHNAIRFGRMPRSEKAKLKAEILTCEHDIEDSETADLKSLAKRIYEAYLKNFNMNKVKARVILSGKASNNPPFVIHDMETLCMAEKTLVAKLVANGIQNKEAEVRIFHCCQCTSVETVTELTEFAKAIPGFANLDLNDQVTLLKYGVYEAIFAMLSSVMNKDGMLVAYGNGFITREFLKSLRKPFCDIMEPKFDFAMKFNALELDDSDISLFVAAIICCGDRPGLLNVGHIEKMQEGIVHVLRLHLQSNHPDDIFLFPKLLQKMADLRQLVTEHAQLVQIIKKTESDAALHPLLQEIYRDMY
# Procedure, shortened: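 Chemiluminescence from complemented enzyme reported PPARalpha activation in cells after 6 hr of compound treatment at 37 C. The detection reagent was incubated for 60 min at room temperature, and compounds were scored as agonists.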
# [16] = qHTS assay for small molecule agonists of the antioxidant response element (ARE) signaling pathway measured by Nrf2-dependant transcriptional activity (AID 720636; active = well fitted curve in the direction sought with a large enough effect in the repeat runs; an effect the other way counts as inactive or inconclusive); details: ARE-luc HepG2, Nrf2 luciferase reporter, 16 h; series mostly up to 92.4 µM
# Procedure, shortened: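 Quantitative HTS format in HepG2 cells stably expressing an ARE-luciferase reporter; 16 hr compound treatment at 37 C, luciferase signal detected with ONE-Glo.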
# [17] = qHTS assay for small molecule antagonists of the retinoid-related orphan receptor gamma (ROR-gamma) signaling pathway - cell viability counter screen (AID 720652; active = well fitted curve in the direction sought with a large enough effect in the repeat runs; an effect the other way counts as inactive or inconclusive;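 also: CHO reporter cells with doxycycline-induced ROR-gamma expression; compound exposure lasted 16 hr before ATP read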); details: RORgamma reporter cell line viability counter screen; series mostly up to 92.2 µM
# Procedure, shortened: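 Steps: seed CHO cells bearing TET-inducible ROR and ROR response element-luciferase; rest 5 hr at 37 C; add compound, then doxycycline; incubate 16 hr; add CellTiter-Glo and read luminescence as ATP-based viability.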
# [18] = qHTS assay for small molecule agonists of the antioxidant response element (ARE) signaling pathway measured by Nrf2-dependant transcriptional activity - cell viability counter screen (AID 720653; active = well fitted curve in the direction sought with a large enough effect in the repeat runs; an effect the other way counts as inactive or inconclusive); details: ARE-bla HepG2 viability, CellTiter-Glo ATP luminescence, 16 h; stronger effect = lower value
# Procedure, shortened: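 Cytotoxicity counter screen: intracellular ATP quantified by CellTiter-Glo luminescence in the same ARE-bla HepG2 plates, after 16 h compound exposure and a 2 h beta-lactamase substrate step.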
# [19] = qHTS assay to identify small molecules that stimulate interleukin-8 (IL-8) secretion (AID 651758; active = well fitted activation curve with a large enough effect in the signal ratio; the % refers to the signal ratio); details: HTRF ratio (665/615); series mostly up to 92.2 µM
# Procedure, shortened: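 Secreted IL-8 measured homogeneously by TR-FRET (two labelled anti-IL-8 antibodies, 1-3 h at room temperature) after a 16 h, 37 C compound treatment of THP-1 cells at 2000 cells/well.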
# [20] = target: Nuclear receptor ROR-gamma (Homo sapiens) (UniProt P51449); test: qHTS assay for small molecule antagonists of the retinoid-related orphan receptor gamma (ROR-gamma) signaling pathway (AID 651802; active = well fitted curve in the direction sought with a large enough effect; an effect the other way counts as inactive or inconclusive;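 also: CHO cells with doxycycline-induced ROR-gamma expression; nearly all actives have a fitted effect of over 60% in size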); details: ROR-gamma antagonist cell reporter assay; series mostly up to 92.2 µM
# Nuclear receptor ROR-gamma (Homo sapiens), sequence (P51449 whole entry, looked up): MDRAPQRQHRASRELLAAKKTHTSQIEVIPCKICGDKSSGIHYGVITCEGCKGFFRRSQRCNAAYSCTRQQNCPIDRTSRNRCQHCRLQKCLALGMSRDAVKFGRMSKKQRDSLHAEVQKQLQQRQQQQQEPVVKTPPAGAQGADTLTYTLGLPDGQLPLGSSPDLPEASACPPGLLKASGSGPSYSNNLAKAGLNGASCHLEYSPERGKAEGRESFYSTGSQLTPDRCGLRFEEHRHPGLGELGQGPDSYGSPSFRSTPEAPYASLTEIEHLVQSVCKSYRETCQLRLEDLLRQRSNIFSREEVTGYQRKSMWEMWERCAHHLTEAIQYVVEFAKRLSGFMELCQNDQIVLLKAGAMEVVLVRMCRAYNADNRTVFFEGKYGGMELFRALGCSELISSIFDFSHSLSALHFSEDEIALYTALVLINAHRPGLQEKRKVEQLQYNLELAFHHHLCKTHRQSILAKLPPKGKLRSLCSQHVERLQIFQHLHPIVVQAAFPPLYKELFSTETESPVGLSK
# Procedure, shortened: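 Steps: cells dispensed; compound or DMSO transferred by pin tool; doxycycline added to induce the ROR response element-driven luciferase; plates held 16hr at 37C; ONE-Glo added and luminescence measured.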
smiles,measurement,setting,value
C1COC1,max response,[1],-1.49%
same,outcome,[2],inactive
same,outcome,[3],inactive
same,max response,[4],-8.83%
same,max response,[5],0.231% (inactive)
same,activity change % (negative = inhibition),[6],14.8% (inactive)
same,Potency,[7],inactive
same,Potency,[8],inactive
same,activation,[9],0.23% (inactive)
same,activation,[10],-0.645% (inactive)
same,Potency,[11],inactive
same,Potency,[12],inactive
same,Potency,[13],inactive
same,activation,[14],-0.727% (inactive)
same,max response,[15],0.481% (inactive)
same,outcome,[16],inactive
same,Potency,[17],inactive
same,max response,[18],-0.519% (inactive)
c1ccsc1,max response,[1],-5.29%
same,outcome,[2],inactive
same,outcome,[3],inactive
same,max response,[4],-0.2%
same,max response,[5],-6.87% (inactive)
same,activity change % (negative = inhibition),[6],-13.7% (inactive)
same,Potency,[7],inactive
same,Potency,[8],inactive
same,activation,[9],1.47% (inactive)
same,activation,[10],0.633% (inactive)
same,Potency,[11],inactive
same,Potency,[12],inactive
same,Potency,[13],inactive
same,Potency,[19],inactive
same,activation,[14],-0.706% (inactive)
same,max response,[15],-6.32% (inactive)
same,Potency,[20],inactive
same,outcome,[16],inactive
same,Potency,[17],inactive
same,max response,[18],9% (inactive)
O=C(O)c1ccc(C(=O)O)cc1,max response,[1],-16.5% and -21.7%
same,outcome,[2],inactive
same,outcome,[3],inactive
same,max response,[4],-3.66% and -13.6%
same,max response,[5],1.97% (inactive) and -1.47% (inactive)
same,activity change % (negative = inhibition),[6],-2.68% (inactive) and 4.87% (inactive)
same,Potency,[7],inactive
same,Potency,[8],inactive
same,activation,[9],-0.449% (inactive) and 6.06% (inactive)
same,activation,[10],0.423% (inactive) and -1.36% (inactive)
same,Potency,[11],inactive
same,Potency,[12],inactive
same,Potency,[13],inactive
same,Potency,[19],inactive
same,activation,[14],-0.394% (inactive) and -1.3% (inactive)
same,max response,[15],-2.31% (inactive) and 0.244% (inactive)
same,Potency,[20],inactive
same,outcome,[16],inactive
same,max response,[18],-2.71% (inactive) and -15.5% (inactive)
COCCOC(=O)c1ccccc1C(=O)OCCOC,max response,[1],-5.12%
same,outcome,[2],inactive
same,outcome,[3],inactive
same,max response,[4],-3.43%
same,max response,[5],23.2% (inactive)
same,activity change % (negative = inhibition),[6],7.4% (inactive)
same,Potency,[7],inactive
same,Potency,[8],inactive
same,activation,[9],-1.05% (inactive)
same,activation,[10],0.152% (inactive)
same,Potency,[11],inactive
same,Potency,[12],inactive
same,Potency,[13],inactive
same,Potency,[19],inactive
same,max response,[15],2.89% (inactive)
same,outcome,[16],inactive
same,Potency,[17],inactive
same,max response,[18],9.02% (inactive)
Cc1ccc(C)c(N)c1,max response,[1],7.96%
same,outcome,[2],inactive
same,outcome,[3],inactive
same,max response,[4],-10.5%
same,max response,[5],21.7% (inactive)
same,activity change % (negative = inhibition),[6],-4.28% (inactive)
same,Potency,[7],inactive
same,Potency,[8],inactive
same,activation,[9],-2.64% (inactive)
same,activation,[10],0.0574% (inactive)
same,Potency,[11],inactive
same,Potency,[12],inactive
same,Potency,[13],inactive
same,Potency,[19],inactive
same,activation,[14],-0.892% (inactive)
same,max response,[15],7.66% (inactive)
same,outcome,[16],inactive
same,Potency,[17],inactive
same,max response,[18],0.0142% (inactive)
CC1(N)CCC(C(C)(C)N)CC1 (stereo not drawn),max response,[1],-6.34%
same,outcome,[2],inactive
same,outcome,[3],inactive
same,max response,[4],4.37%
same,max response,[5],0.335% (inactive)
same,activity change % (negative = inhibition),[6],-1.11% (inactive)
same,Potency,[7],inactive
same,Potency,[8],inactive
same,activation,[9],0.302% (inactive)
same,activation,[10],-1.08% (inactive)
same,Potency,[11],inactive
same,Potency,[12],inactive
same,Potency,[13],inactive
same,Potency,[19],inactive
same,activation,[14],-0.642% (inactive)
same,max response,[15],0.74% (inactive)
same,Potency,[20],inactive
same,outcome,[16],inactive
same,Potency,[17],inactive
